# Reference: PubChem BioAssay AID1578 (Sanford-Burnham Center for Chemical Genomics, 2009)
# Among all 290,000 compounds or so, about 3,000 (1%) were called active. This excerpt belongs to a sample that is enriched for actives. Unmarked numbers belong to inactive results. Cut-off read from the data, not from the text of the source: active = inhibition mostly above about 36% (no sharp cut-off); inactive = mostly below about 34%.
# Experiment: NOD1 signaling inhibitors, primary screen, cell-based, luminescence, uHTS (AID 1578);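 note: HEK-293T reporter cells stimulated with the NOD1 agonist gamma-tri-DAP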
# Conditions: NOD1-driven NF-kB luciferase reporter cells, at 4 µM, stronger effect = higher value
row,Compound,inhibition
1,Cc1ccc(N/N=C(\C#N)C(=O)c2ccsc2)cc1,-5.4%
2,CC(NC(=O)/C(C#N)=C/c1ccco1)c1ccccc1 (centres undefined),-8.1%
3,Cc1ccsc1C1C(C#N)=C(N)OC2=C1C(=O)CCC2 (centres undefined),-6.1%
4,CCC(=O)Nc1nc2ccccc2n1Cc1ccccc1,23.4%
5,Cc1csc(NC(=O)c2ccc(=O)[nH]c2)n1,-4.6%
6,COCCc1nnc(NC(=O)C23CC4CC(CC(C4)C2)C3)s1,-34.2%
7,Nc1ccc(C(=O)n2c3ccccc3c3ccccc32)cc1,75.2% (active)
8,CCOc1cc(/C=C2\COc3ccccc3C2=O)ccc1OCC(=O)N(C)C,30.7%
9,COc1ccc(S(=O)(=O)NC(N)=NCCc2ccc(OC)c(OC)c2)cc1C,-11.6%
10,CCn1cc([N+](=O)[O-])c(C(=O)Nc2nc(-c3ccc(C)cc3)c(C)s2)n1,2.6%
11,O=C(COc1ccccc1CNCc1ccccc1)Nc1ccccc1,-69.5%
12,CC1=C(C(=O)N(C)C)C(c2cccc(Cl)c2)NC(=O)N1 (centres undefined),-23.2%
13,CC(=O)N1N=C2/C(=C/c3ccccc3)CCCC2C1c1ccccc1 (centres undefined),79.9% (active)
14,O=C(CSc1cccc2cccnc12)OCC(=O)c1ccccc1,-30.2%
15,c1ccc2c(CSc3ncnc4nc[nH]c34)cccc2c1,71.3% (active)
16,N#C/C(=C\c1ccc(F)c(Cl)c1)S(=O)(=O)c1ccccn1,0.3%
17,COc1cc(/C=N/NS(=O)(=O)c2ccc(C)cc2)ccc1OCc1ccc(C(=O)O)cc1,18.4%
18,CN(C)Cc1c(O)ccc2c(-c3ccccc3)cc(=O)oc12,-22%
19,O=C(CCN1C(=O)/C(=C\c2cccs2)SC1=S)Nc1ccccn1,-42%
20,O=C(/C=C/c1ccc2c(c1)OCO2)c1ccccn1,-6.5%
21,O=C(Nc1cc(Sc2ccccn2)cc([N+](=O)[O-])c1)c1cccc(Cl)c1,15.3%
22,CCN1CCN(Cc2ccc(NC(=O)c3ccc(C)c(NC(=O)C(=O)c4c[nH]c5ccccc45)c3)cc2C(F)(F)F)CC1,67.1% (active)
23,Cc1cc(C=C2C(=O)CCCC2=O)c(C)n1-c1ccccc1,-19.3%
24,CCOC(=O)CNC(=O)CSc1nnc(NC(=O)c2ccccc2Cl)s1,-7.6%

row,Compound,inhibition
1,Cc1ccc(N(c2ncnc(N)c2[N+](=O)[O-])C2CCCCC2)cc1,22.2%
2,CC(=O)Nc1ccc(C2=NN(c3ccccc3)C(c3cccs3)C2)cc1 (centres undefined),-0.7%
3,CCCC(=O)NC(C)c1nc2ccccc2n1C (centres undefined),36.2% (active)
4,COc1ccc(Nc2nc3ccccc3nc2NS(=O)(=O)c2cccs2)cc1,39.2%
5,COc1ccc(C(CCN(Cc2ccc(OC)c(OC)c2)C(C)=O)C(C)C)cc1 (centres undefined),-0.7%
6,O=C(N/N=C/c1ccncc1)c1cc2ccccc2cc1O,11.3%
7,OCCN(CCO)CC(O)CN1c2ccccc2Sc2ccccc21 (centres undefined),2.7%
8,Cc1cc(C(=O)CN2C(=O)C(=O)N(Cc3ccccc3)C2=O)c(C)n1CC1COc2ccccc2O1 (centres undefined),27.8%
9,CN1CCN(c2ccccc2NC(=S)NC(=O)c2cc3ccccc3o2)CC1,5.8%
10,Cc1ccc(CN2C3=NCCCN3c3ccccc32)cc1,-29.5%
11,Cc1ccc2c(c1)C1CN(C)CCC1N2C(=S)Nc1ccc(Cl)cc1Cl (centres undefined),13%
12,Oc1ccc(/C=N/NC(=S)N2CCOCC2)cc1,4.2%
13,O=C(NCCN1C(=O)S/C(=C\c2ccc(Cl)cc2)C1=O)c1ccc(F)c(S(=O)(=O)N2CCOCC2)c1,-0.6%
14,COc1ccc(C(=O)NCC(=O)OCC(=O)Nc2cc(OC)ccc2OC)cc1,-4.7%
15,CCOc1cc(/C=N/O)ccc1OCc1ccc([N+](=O)[O-])cc1,-20.2%
16,CCCN(CCC)C(=O)c1c(NC(=O)CC)sc2c1CCCCC2,50.3% (active)
17,CC(C)CN=C(NS(=O)(=O)c1ccccc1)C(Cl)(Cl)Cl,34.3%
18,CC(C)c1nc(NCCO)c(C#N)c2c1CCCC2,81% (active)
19,CCCCCn1c(=O)[nH]c2cc(C(=O)N3CCN(CC)CC3)ccc2c1=O,-4%
20,Cc1cccc(N(CC(=O)NC2CCCCC2)C(=O)CCCC(=O)Nc2ccccn2)c1,-26.2%
21,C=CCN(CC=C)C(=O)c1cccc(OC2CCN(S(=O)(=O)N(C)C)CC2)c1,8.4%
22,N#CCSc1nnc(-c2ccc3c(c2)OCO3)o1,-37.8%
23,O=C1[C@H]2[C@@H](c3ccc(Cl)cc3)N3C(=O)N(c4cccc(Br)c4)C(=O)[C@@]3(Cc3ccc(Cl)cc3)[C@H]2C(=O)N1C1CCCCC1,45.6% (active)
24,COc1ccc2c(c1)C=C(CN1CCC(CO)(CCc3ccccc3)CC1)CO2,-10%

row,Compound,inhibition
1,Cc1ccc(C(=O)NC2CC3CCC(C2)N3Cc2ccco2)cc1 (centres undefined),-13.6%
2,O=C(CS(=O)c1ccc(C(F)(F)F)cc1[N+](=O)[O-])Oc1ccc(Cl)cc1 (centres undefined),15.4%
3,CCn1c(SCC(=O)N/N=C/c2ccccc2OCC(=O)O)nnc1-c1ccccc1,-7.7%
4,Cc1ccc(C(=O)CSc2ncnc3sc4c(c23)CCCC4)cc1,31%
5,Cc1ccc(C(=O)NC(NCc2ccccc2)C(Cl)(Cl)Cl)cc1 (centres undefined),5.2%
6,CN1CCN(C(=O)c2ccc(CSc3ccc(Cl)cc3)cc2)CC1,-13.5%
7,CC1Cc2ccccc2N1c1ncnc2c1nnn2Cc1ccccc1 (centres undefined),-0.2%
8,Cc1cccc(C)c1OCCN1C(=O)NC(C)(c2ccccc2)C1=O (centres undefined),-8.3%
9,O=C(NC1=NCCS1)C1COc2ccccc2O1 (centres undefined),82.7% (active)
10,CC[n+]1c(/C=C/c2ccc(OC)c(OC)c2)ccc2ccccc21,-81.5%
11,CN(C)S(=O)(=O)Oc1ccccc1C(=O)Nc1cccc(C(F)(F)F)c1,-19.2%
12,Cc1ccsc1/C=C/c1n[nH]c(=O)c(C#N)c1C,9.3%
13,O=C(/C=C/c1ccccc1)Nc1cc(NC(=O)/C=C/c2ccccc2)cc(C(=O)O)c1,-29.4%
14,CCOC(=S)SCc1cn2ccc(C)cc2n1,8.3%
15,Clc1ccccc1-c1ccc(CN2CCN(c3ccccc3)CC2)o1,7.9%
16,Cc1cc(Br)ccc1NC(=S)N1CCOCC1,-0.1%
17,N#C/C(=C(/O)COC(=O)c1ccc(C#N)cc1)c1nc2ccccc2s1,-35.4%
18,CC1Oc2ccccc2N(CC(=O)NCc2ccc3c(c2)OCO3)C1=O (centres undefined),-48.9%
19,COc1cccc(CNc2ncn[nH]2)c1OCc1ccc(F)cc1,-21.2%
20,Cc1ccc(Nc2nc(-c3ccccc3)cs2)nc1,-37%
21,Cc1noc(C(=O)NCc2ccco2)c1Cl,-14.8%
22,CNS(=O)(=O)c1cc(N(C)S(=O)(=O)c2ccc(C)cc2)c(C)cc1C,-1.6%
23,COc1ccc(/C=C/C(=O)Nc2ccc3nc4n(c(=O)c3c2)CCCC4)cc1OC,-31.1%
24,NC(=O)c1c(NC(NC(=O)c2ccco2)(C(F)(F)F)C(F)(F)F)sc2c1CCCC2,-24.2%

row,Compound,inhibition
1,Cc1cccc(-n2cc(-c3ccccc3)c3c(N4CCOCC4)ncnc32)c1,56.2% (active)
2,CN(C)S(=O)(=O)c1cccc(CSc2cccc[n+]2[O-])c1,-15.4%
3,Cc1ccc(S(=O)(=O)N2CCCC2)cc1C(=O)NCc1ccccn1,-26.2%
4,O=S(=O)(NC1CCCCC1)c1ccc(Br)s1,-13.1%
5,C=CCSc1nc(C)c(Cc2cccc3ccccc23)c(=O)[nH]1,41.9% (active)
6,C[C@@H](O)C1NC(=O)[C@H](CCCCN)NC(=O)c2cc([N+](=O)[O-])cc(I)c2NCCC[C@@H](C(N)=O)NC1=O (some centres undefined),-16%
7,O=C(NC1CCCCC1)C1CCN(c2ncccn2)CC1,-38.7%
8,O=C(CSc1ccccn1)Nc1nonc1[N+](=O)[O-],57.6% (active)
9,CCOC(=O)C1CCN(S(=O)(=O)c2ccc(C)c(C)c2)CC1,-13.2%
10,CCOC(=O)c1ccc(NC(=O)c2cc(C)nn2-c2ccccc2)cc1,-1.2%
11,Brc1ccccc1-n1nnc(-c2nccs2)n1,-44.7%
12,O=C(O)CSCC(=O)N1CCN(S(=O)(=O)c2ccccc2)CC1,-20.2%
13,COc1ccc(C(C(=O)NC2CCCCC2)N(C(=O)c2ccco2)c2ccccc2C(C)=O)cc1OC (centres undefined),-17.6%
14,O=S(=O)(c1ccc2ccccc2c1)N(CC1CO1)c1ccccc1 (centres undefined),-30.1%
15,O=C(Cn1cncn1)NCc1ccc(Cl)cc1,66.1% (active)
16,COc1ccc(N2CCN(C(=O)C(C)(C)Oc3ccc(Cl)cc3)CC2)cc1,-14.6%
17,CC(C)c1cccc(C(C)C)c1NC(=O)CN1CCCC1,-21.2%
18,O=C(OCc1ccc(Cl)cc1)c1cccnc1Cl,-33%
19,CCN(CC)C(=O)Cn1cc(C(=O)C(=O)N2CCN(C)CC2)c2ccccc21,-22.7%
20,CN=c1scc(-c2cccs2)n1/N=C/c1ccccc1O,107% (active)
21,O=[N+]([O-])c1ccc(O)c(-c2nc(-c3ccccc3)c(-c3cccs3)[nH]2)c1,80.7% (active)
22,Cc1nc2sc(C(=O)c3ccccc3)c(N)c2c(C)c1C,27.9%
